Most compounds without a hit are left out; they make up all but 1.5% or so of the library.
Eya2 inh = blocks the phosphatase activity of human Eya2 | O00167 | recombinant Eya2, OMFP fluorescence dephosphorylation (OMFP is methylfluorescein phosphate) | Potency, µM (titrated, usually from 76.9 µM), hits mostly inhibitors | 0.006% of 330,000 active | AID 488837
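Eya2 (0.2 uM) preincubated 10 min at ambient with compound, then OMFP substrate added at 50 uM; 10 min reaction in 50 mM HEPES pH 7.5, 50 mM NaCl, 5 uM MgCl2, 0.05% BSA, 1 mM DTT. Fluorescence read at Ex 485/Em 525 nm.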
Coupling enz = counter-screen for Giardia aldolase inhibitors: coupling enzyme system; 0.67% of 290,000 active; activity change, negative = inhibition, % at 58.2 µM, hits read low; AID 2472; coupling enzyme system counterscreen, AmpLite Red fluorescence; in the data active = activity change below about -30%
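Final compound at 57.5 uM, incubated 10 min at RT with coupling enzyme reagent (glyceraldehyde-3-phosphate), then 20 min with substrate and AmpLite Red detection. Fluorescence read at 525/598 nm; tests interference with the coupling assay, not aldolase inhibition.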
TrxR1 substrate = substrates of rat thioredoxin reductase 1 | 0.01% of 390,000 active | Potency, µM (series often up to 114 µM) | purified TrxR1 substrate turnover, NADPH consumption readout | AID 588456; note: nearly all actives have a fitted effect of over 50% in size
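Rat TrxR1, dispensed at 90 nM, was prereduced with 400 uM NADPH (final) for 5 min at ~22 deg C, then incubated with compound 15 min before 400 uM selenite. A first-read NADPH fluorescence drop versus no-compound background flagged substrates.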
mIDH1 inhibitor = blocks human mutant IDH1 R132H enzyme; IDH1-R132H enzyme, NADPH consumption, diaphorase/resazurin fluorescence; Potency, µM (highest dose often 76.6 µM), most hits filed as inhibitors; 0.093% of 390,000 active; AID 602179; note: nearly all actives have a fitted effect of over 65% in size
Target sequence (O75874 whole entry R132H, stated change not applied): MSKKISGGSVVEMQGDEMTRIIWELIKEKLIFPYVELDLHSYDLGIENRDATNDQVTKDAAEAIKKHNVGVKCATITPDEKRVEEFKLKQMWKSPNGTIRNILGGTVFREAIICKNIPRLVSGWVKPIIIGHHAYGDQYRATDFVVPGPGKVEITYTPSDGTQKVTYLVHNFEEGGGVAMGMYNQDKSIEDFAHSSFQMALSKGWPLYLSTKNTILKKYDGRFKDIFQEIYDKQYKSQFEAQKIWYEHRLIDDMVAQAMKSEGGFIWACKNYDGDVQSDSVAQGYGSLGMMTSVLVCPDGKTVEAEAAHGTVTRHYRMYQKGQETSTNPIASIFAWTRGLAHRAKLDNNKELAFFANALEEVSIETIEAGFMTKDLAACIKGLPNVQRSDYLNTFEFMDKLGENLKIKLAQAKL
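IDH1-R132H (0.5 ug/mL dispensed) in pH 7.5 Tris buffer was preincubated 30 min with compound, then given a substrate mix of 0.016 mM NADPH and 2 mM alpha-KG for 80 min at room temperature; remaining NADPH was read by diaphorase/resazurin fluorescence.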
rTrxR1 inhibitor = inhibitors of rat thioredoxin reductase 1. O89049. recombinant rTrxR1, NADPH fluorescence consumption, selenite substrate. Potency, µM (doses to about 114 µM), actives largely listed as inhibitors. 1% of 390,000 active. AID 588453; note: nearly all actives have a fitted effect of over 65% in size
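Rat TrxR1 (90 nM in the dispensed reagent) was pre-reduced with 400 uM NADPH for 5 min at room temperature, then incubated with compound for 15 min. After 400 uM selenite was added, NADPH fluorescence (Ex 340/Em 450 nm) was followed for 8 min.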
Numbers stand for hits; n = inactive; u = inconclusive; x = not tested or not shown; ! = not active in a repeat. Unless noted, calls come from the whole dose curve; as a rule, active = well fitted curve in the direction sought with a large enough effect; inconclusive = small, poorly fitted or top-dose-only effect, or another doubt; inactive = no such curve, though single readings can be large; an effect the other way counts as inactive or inconclusive.

SMILES	Eya2 inh	Coupling enz	TrxR1 substrate	mIDH1 inhibitor	rTrxR1 inhibitor
COc1cc(C(C2C(=O)CC(C)(C)CC2=O)C2C(=O)CC(C)(C)CC2=O)cc(OC)c1OC	n	n	n	n	u
O=C(Nc1ccc(Cc2ccncc2)cc1)C1CCC(N2C(=O)C3C4C=CC(C5CC45)C3C2=O)CC1 (centres undefined)	n	n	n	n	n
Oc1c(Br)cc(Br)cc1/C=N/c1nccs1	n	x	n	n	35µM
NC(N)=NCCC[C@H](N)C(=O)NCC(=O)N[C@@H](CC(=O)O)C(=O)N[C@@H](CO)C(=O)O	x	n	x	x	x
Cc1sc2nc(C(C)C)nc(SCC(=O)N3CCN(C(=O)c4ccco4)CC3)c2c1C	n	n	n	n	16µM
O=C1CC(Sc2nnnn2-c2ccccc2)C(=O)N1c1cccc(Cl)c1 (centres undefined)	n	n	n	n	32µM
O=Cc1cccc(C=O)c1	x	x	n	x	n
CC1(C)Cc2c(c(N3CCOCC3)nc3sc(C(N)=O)c(N)c23)CO1	n	-30	n	n	n
FC(F)(F)C1=Nc2cccc3cccc(c23)N1	n	x	n	n	40µM
COc1ccc2c(c1)C(=O)[C@@H](OC(=O)Nc1ccc(C)c(Br)c1)[C@H](c1ccc(OC)c(Br)c1)O2	x	n	x	x	x
CN1C(=CC=C2C=C(I)C(=O)C(I)=C2)C(C)(C)c2ccccc21	n	n	n	46µM	n
CCCCNC(=O)[C@@H]1CC=C[C@@H]2CCN(C3CCCCC3)C(=O)[C@@H]21	x	x	n	x	n
COc1cccc2c1C(=O)c1c(O)c3c(c(O)c1C2=O)C[C@@](O)(C(=O)CO)C[C@@H]3O[C@H]1C[C@H](N)[C@H](O)[C@H](C)O1	n	-40.1	n	n	n
COc1ccc(NC(=O)NCCN2CCN(c3cccc(Cl)c3)CC2)cc1	n	-32	n	n	n
COc1ccc(S(=O)(=O)n2nc(OC(C)=O)cc2N)cc1	n	n	n	n	18µM
O=CC(=O)c1ccc(F)cc1	x	x	n	x	n
CCOC(=O)C1=C(C)NC2=C(C(=O)C(C(=O)OCC)C(c3ccco3)C2)C1c1ccccc1C (centres undefined)	x	x	n	x	n
COC(=O)[C@H]1[C@@H]2C[C@H]3c4[nH]c5ccccc5c4CCN3C[C@@H]2CC[C@@H]1O	x	n	x	x	x
CCCCCCCCCCCCCCOS(=O)(=O)O	x	n	x	x	x
Cc1[nH]c2ccccc2c1C(=O)CNc1ccc(Br)cc1	x	x	n	x	n
COc1ccc(C(=O)Oc2cc(N)n(S(=O)(=O)c3ccccc3)n2)cc1	n	n	n	n	n
C=CC1=C2C=C(C3CC3)N(CC3CC3)C=C2C(=O)C(C)(OC(=O)c2ccco2)C1=O (centres undefined)	x	-31	n	n	n
O=C(O)C1Nc2ccccc2C2C=CCC12 (centres undefined)	x	x	n	x	3.5µM
O=C1C=C(N(CCO)Cc2ccccc2)c2ccccc2C1=O	n	-75	u	n	n
COc1ccc(-c2nc(-c3ccccc3)oc2NC(C)C)cc1	x	n	x	x	x
SMILES	Eya2 inh	Coupling enz	TrxR1 substrate	mIDH1 inhibitor	rTrxR1 inhibitor
N#CC(=C(/N)Sc1ccccc1N)/C(C#N)=C(/N)Sc1ccccc1N	x	n	x	x	x
COc1cccc([C@@H]2Oc3ccc(OC)cc3C(=O)[C@H]2OC(=O)NS(=O)(=O)c2ccc(C)cc2)c1	x	n	x	x	x
C/C=C(\C=C\[C@@H](C)C/C=C/CC/C=C/C=C\C[C@@H](OC)/C(C)=C\C=C(C)C)CC(=O)O	x	n	x	x	x
CCc1ccc(-c2nc(CS(=O)CC(=O)NCc3ccccc3)c(C)o2)cc1 (centres undefined)	n	x	n	n	31.6µM
CCOc1ccc(-c2nnc(SCC(=O)Nc3cccc(Cl)c3C)o2)cc1	x	x	n	x	n
NS(=O)(=O)c1cc(C(=O)OCC(=O)Nc2ccc(Cl)cc2[N+](=O)[O-])ccc1Cl	n	n	n	n	n
Cc1ccc(-c2cc(-c3ccc(Cl)cc3)c(C#N)c(N)n2)o1	n	n	n	n	50µM
Cc1ccc(NC(=O)C2C3CCC(O3)C2C(=O)O)cc1C (centres undefined)	n	n	n	n	n
CCOC(=O)CSc1nnc(C)c(=O)[nH]1	n	n	n	n	n
OCC(O)C[n+]1cccc(Br)c1 (centres undefined)	x	x	n	x	n
O=C(C[n+]1ccc2ccccc2c1)c1ccc(F)cc1	x	x	n	x	n
CC(=O)NC1=CC(=O)c2nonc2C1=O	x	x	7.1µM	x	u
CC(=O)c1c(C)oc2c1C(=O)c1ccccc1C2=O	n	-41	n	n	n
CC(C)Cc1ccc(C(C)/C=C2/CCC(CN3CCCCC3)C2=O)cc1 (centres undefined)	x	x	n	n	3.5µM
C=CC1=C2C=C(C3CC3)N(CCCCO)C=C2C(=O)C(C)(OC(=O)c2ccco2)C1=O (centres undefined)	x	-42	x	x	x
O=C(N/N=C/c1ccc(-c2ccccc2[N+](=O)[O-])o1)[C@H]1C[C@@H]1c1ccccc1	n	-44	n	n	n
CC(CCC(C)[n+]1cccc(Br)c1)[n+]1cccc(Br)c1 (centres undefined)	x	x	n	x	n
O=S(NCc1ccccc1)C12CC3CC(CC(C3)C1)C2 (centres undefined)	n	n	n	n	n
O=C1CC[C@@H](C(=O)N[C@@H](Cc2cnc[nH]2)C(=O)N[C@@H](Cc2c[nH]c3ccccc23)C(=O)N[C@@H](CO)C(=O)N[C@@H](Cc2ccc(O)cc2)C(=O)O)N1	x	n	x	x	x
COC(=O)CCC(=O)OC1(C)C(=O)C=C2C=C(C3CC3)N(C(CO)CO)C=C2C1=O (centres undefined)	n	-39!	n	n	n
C/C=C(/C)C(=O)Nc1cccc(C2=NOC3(C2)C[C@@H](C(N)=O)N(C(=O)CCCCC)C3)c1 (some centres undefined)	n	n	n	n	n
